This note sets out measurements from PubChem BioAssay (NCATS).

Structures are written as SMILES. Several values for one entry are separate records, joined by “and”; a condition that tells them apart may be missing. Equal entries are not always repeated. Records with an inconclusive call do not appear. A number with no mark means an inactive call. Activity calls are given as the source filed them. Calls come from the whole dose curve; as a rule, active = well fitted cell-killing curve with a large enough effect; inconclusive = small, poorly fitted or top-dose-only effect, or effect the other way; inactive = no such curve, though single readings can be large or run the other way.
Potency is the fitted concentration of half-maximal effect.

A short description of this test: Viability qHTS for spleen associated tyrosine kinase inhibitor (SYKi) naive MV4-11 cells (AID 1963823). Note: nearly all actives have a fitted effect of over 40% in size. Conditions: MV4-11 AML viability, CellTiter-Glo luminescence, 72 h; series mostly up to 45 µM; viability (% of control): at the top concentration. An excerpt: Department of Medicine, Hematology/Oncology
University Hospital Frankfurt, Germany.
Trials have shown promising clinical activity of the selective SYK inhibitor entospletinib in patients with high expressing HOXA9/MEIS1 acute leukemias. As the development of resistance mechanisms is a common problem in the use of targeted drugs, we performed a chemical library screen to identify drug sensitivities in SYK inhibitor resistant AML cells. […] Glucocorticoids are potent immunosuppressants which work in part by inhibiting the transcription of cytokine genes.
Described herein is a viability screen to look for activity in the SYK inhibitor naive cell line against four NCATS compound libraries (MIPE 5.0, NPC, NPACT, and Kinase) totaling 11372 compounds. Active hits were reacquired for confirmation and further secondary assay testing.
SEQUENCE No. (e.g., 1, 2, 3, etc.); […] (e.g., Cells, Incubation, Reagent, etc.); VALUE; DESCRIPTION.
1; Media; 2uL; white, solid-bottom Corning assay plate.
2; Compounds; 23nL; Echo acoustic dispenser.
3; Cell; 5uL; 500 cells per well.
4: Incubation; 72hr; 37 C, 5% CO2, 95% humidity.
5; Reagent; 3uL; CellTiter-Glo reagent (Promega).
6; Incubation; 10min; room temperature.
7; Detection; Luminescence; ViewLux plate reader (PerkinElmer).
NOTES (numbers refer to Sequence numbers above
1. Quantitative high-throughput screening (qHTS) of small molecule compounds was conducted on naive SYKi MV4-11 cell line.
2. Twenty-three nanoliter of small molecule compounds were added to each assay plates using the Echo acoustic dispenser (Beckman Coulter).
3. Cells were seeded into the assay plates at a final density of 500 cells in 5uL of media per well using the Multi-drop Combi dispenser.
4. Plates were covered with stainless steel gasketed lids and incubated for 72 hours at standard cell culture conditions.
5. Viability was assessed by adding 3uL of CellTiter-Glo detection reagent (Promega).
6. Plates were covered with gasket lids and incubated for 10 minutes at room temperature.
7. Luminescence was measured on a ViewLux plate reader (PerkinElmer).
In general terms: Quantitative high-throughput screening tests each substance at several concentrations.
For `COC(=O)N1CCN(C(=O)Cc2ccc(Cl)c(Cl)c2)[C@@H](CN2CCCC2)C1`, the “viability (% of control)” value is 68.9%.
Take `CC(C)(C)NCC(O)c1cc(Cl)c(N)c(C(F)(F)F)c1` (stereo not given): the “viability (% of control)” value is 75.5%.
With `COC1C(O)C(C)OC(OC2C(CO)O[C@@H](O[C@@H]3CC4CCC5C(CC[C@]6(C)[C@@H](C7=CC(=O)OC7)CC[C@]56O)[C@@]4(C)[C@H](O)C3)C(O)C2O)C1O` (stereo not given in full), the Potency is 385 nM (active).
Take `C#CCN(C)[C@H](C)Cc1ccccc1`: the Potency entry is “inactive”.
In the case of `COC(=O)[C@@H](N)CCCN=C(N)N[N+](=O)[O-]`, the “viability (% of control)” value was 99.5%.
With `CN1CCCCC1Cn1cc(C(=O)c2cc([N+](=O)[O-])ccc2I)c2ccccc21` (stereo not given), the Potency is 14600 nM (active).
For `CCN[C@H](C)Cc1cccc(C(F)(F)F)c1`, the “viability (% of control)” value is 69.9% [at 91.9 µM].
Take `CC(=O)OCC1=C(C(=O)O)N2C(=O)[C@@H](N)[C@H]2SC1`: the Potency result is “inactive”.
With `CCOP(=S)(OCC)Oc1ccc2c(C)c(Cl)c(=O)oc2c1`, the “viability (% of control)” value was 64.3%.
As to `CCC1NC(=O)C2C(Cl)C(Cl)CN2C(=O)C(C(C)O)NC(=O)CC(c2ccccc2)NC(=O)C(CO)NC1=O` (stereo not given), the “viability (% of control)” value was 86.9% [at 17.3 µM].
On to `C[C@]12CC[C@H](O[C@@H]3O[C@H](CO)[C@@H](O)[C@H](O)[C@H]3O)CC1=CC[C@@H]1C2CC[C@]2(C)[C@@H](C3=CC(=O)OC3)CC[C@]12O` (stereo not given in full), for which the Potency was 2730 nM (active).
Consider `NCc1cccnc1`, for which the “viability (% of control)” value is 79.8%.
Turning to `ClCCN1CCCC1`, the “viability (% of control)” value is 92.7%.
In the case of `O=C(O)c1ccc(=O)[nH]c1`, the “viability (% of control)” value was 95.7%.
Regarding `CCC1(C2=NCCN2)Cc2ccccc2O1` (stereo not given), the “viability (% of control)” value is 81.4%.
Consider `CO[C@@H]1C[C@H](O[C@H]2CC[C@@]3(C)C(CCC4C3CC[C@]3(C)[C@@H](C5=CC(=O)OC5)[C@@H](OC(C)=O)CC43O)C2)O[C@H](C)[C@@H]1O[C@H]1O[C@H](CO[C@@H]2O[C@H](CO)[C@@H](O)[C@H](O)[C@H]2O)[C@@H](O)[C@H](O)[C@H]1O` (stereo not given in full), for which the Potency was 310 nM (active).
Turning to `CCCC(C)(COC(N)=O)COC(=O)NC(C)C` (stereo not given), the “viability (% of control)” value was 91%.
On the same count and under the same terms, the value for `COC1CC(OC2CCC3(C)C(=CCC4C3CCC3(C)C(C(C)OC5OC(COC6OC(CO)C(O)C(O)C6O)C(O)C(O)C5O)CCC43O)C2)OC(C)C1OC1OC(C)C(O)C(OC)C1O` (stereo not given) was 91.8% [at 9.25 µM]; that for `N#CC(OC1OC(COC2OC(CO)C(O)C(O)C2O)C(O)C(O)C1O)c1ccccc1` (stereo not given) was 82% [at 17.3 µM].
Still for that read-out and setting: then `NCCc1cc(O)c(O)cc1O`, with 69.2%.
Turning to `CC1=C[C@H]2O[C@@H]3[C@H](O)[C@@H](O)[C@](C)([C@@]2(CO)C[C@@H]1O)[C@]31CO1`, the Potency is 820 nM (active).
Take `C=CCC1(C(C)CC)C(=O)NC(=O)NC1=O` (stereo not given): the “viability (% of control)” value is 69.3%.
Turning to `CCN(C(C)=O)c1cccc(-c2ccnc3c(C#N)cnn23)c1`, the “viability (% of control)” value is 79.8%.
With `C[C@H](CCC(=O)O)C[C@H](C)C[C@H](C)C(=O)/C=C(\O)[C@H](C)C[C@H](C)C/C=C/[C@@H](C)[C@@H](O)[C@@H](C)[C@@H](O)C[C@@H]1CC[C@@](C)([C@H]2CC[C@@](C)([C@@H](C)O)O2)O1`, the Potency was 2520 nM (active).
For the compound `c1ccc([C@@H]2C[C@H]2NC2CCNCC2)cc1`, the “viability (% of control)” value is 1.98%.
In the case of `CCC(=O)O[C@@H]1C=C2CCC3C(CCC4(C)C3CC[C@@H]4OC(=O)CC)C2CC1` (stereo not given in full), the “viability (% of control)” value was 65.2%.
For `CN1Cc2c(ccc3c2OCO3)[C@@H]2[C@H]1c1cc3c(cc1C[C@@H]2O)OCO3`, the Potency was 3210 nM (active).
Consider `CC[C@@H](C)[C@H]1C(=O)O[C@H](C(C)C)C(=O)N(C)[C@@H](C(C)C)C(=O)O[C@H](C(C)C)C(=O)N(C)[C@@H](C(C)C)C(=O)O[C@H](C(C)C)C(=O)N1C`, for which the Potency is 5440 nM (active).
Still for that read-out and setting: then `CC(C)=CCC[C@]1(C)C=Cc2c(O)c3c(c(CC=C(C)C)c2O1)O[C@]12C(=C[C@@H]4CC1C(C)(C)O[C@@]2(C/C=C(/C)C(=O)O)C4=O)C3=O`, with 517 nM (active).
`C[N@@+]1(CC2CC2)CC[C@]23c4c5ccc(O)c4O[C@H]2C(=O)CC[C@@]3(O)[C@H]1C5`: the “viability (% of control)” value was 111%.
Consider `O=C(Nc1ccncc1)C(=O)c1cn(Cc2ccc(Cl)cc2)c2ccccc12`, for which the Potency was 132 nM (active).
For the compound `CN(CC[C@H](N)CC(=O)N[C@H]1C=C[C@@H](n2ccc(N)nc2=O)O[C@@H]1C(=O)O)C(=N)N`, the viability (% of control) was 83.5% [at 9.25 µM].
The same measure, in the same setting: the value for `CCc1c(C(=O)C(N)=O)c2c(OCC(=O)O)cccc2n1Cc1ccccc1` was 66.9%.
On to `COc1nn(CSP(=S)(OC)OC)c(=O)s1`, for which the Potency is 38600 nM (active).
`Cc1c(Cl)c(OCC(=O)N2CCN(C)CC2)nc2sc(C(=O)NC3CC3)c(N)c12`: the “viability (% of control)” value is 60.6%.
With `CCOc1ccccc1-n1c(C(C)N2CCN(C(=O)COc3ccc(Cl)cc3)CC2)nc2ccccc2c1=O` (stereo not given), the Potency is 920 nM (active) and 742 nM (active).
In the case of `CCNC(=O)C[C@@H]1N=C(c2ccc(Cl)cc2)c2cc(OC)ccc2-n2c(C)nnc21`, the Potency was 411 nM (active) and 417 nM (active).
`O=C1c2ccccc2C(=O)C1C(=O)C(c1ccccc1)c1ccccc1`: the “viability (% of control)” value was 92%.
Take `CO[C@H]1C[C@H](O[C@H]2CC[C@]3(C=O)[C@H]4CC[C@]5(C)[C@@H](C6=CC(=O)OC6)CC[C@]5(O)[C@@H]4CC[C@]3(O)C2)O[C@H](C)[C@H]1O`: the Potency is 63.2 nM (active).
As for `Clc1cccc(SC2CCNCC2)n1`, the “viability (% of control)” value is 77%.
